{"source": "the supplement of paper PMC9177965"}
{"test_system": "HT29 sg-Ctrl (RNF43 wildtype)", "assay": "cell viability activity relative to DMSO (negative = inhibition); higher = more viable cells (less growth inhibition)", "conditions": "5 µM; 96 h", "description": "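Broad Repurposing Library primary screen at a single dose of 5 uM. HT29 sg-Ctrl and HT29 RNF43 G659fs CRISPR-edited isogenic cells were seeded at 2500 cells/well in 384-well plates in duplicate and treated for 96 h. Viability was read by CellTiter-Glo and reported as % activity relative to DMSO, with MG132 as the positive control (negative = growth inhibition).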", "units": {"cell viability activity": "%"}}
{"smiles": "CCn1c(=O)c(-c2cc[nH]n2)cc2c(C)nc(N)nc21", "cell viability activity": -42.2}
{"smiles": "CCCCC(=O)OCC(=O)[C@]1(O)Cc2c(O)c3c(c(O)c2[C@@H](O[C@H]2C[C@H](NC(=O)C(F)(F)F)[C@H](O)[C@H](C)O2)C1)C(=O)c1c(OC)cccc1C3=O", "cell viability activity": -25.4}
{"smiles": "CCN(CC)CCOCCOC(=O)C(CC)(CC)c1ccccc1", "cell viability activity": -61.1}
{"smiles": "Cc1cc(Nc2nc(N[C@@H](C)c3ccc(F)cc3)c(C#N)cc2F)n[nH]1", "cell viability activity": -56.7}
{"smiles": "O=[N+]([O-])c1ccccc1S(=O)(=O)NCC1CCC(CNCC2CCc3ccccc3C2)CC1", "note": "(configuration not stated)", "cell viability activity": -61.4}
{"smiles": "CN(C)C/C=C/C(=O)Nc1cccc(C(=O)Nc2cccc(Nc3ncc(Cl)c(-c4c[nH]c5ccccc45)n3)c2)c1", "cell viability activity": -94.7}
{"smiles": "Cc1cc(-c2cc(O)ccc2Cl)cc2nnc(Nc3ccc(OCCN4CCCC4)cc3)nc12", "cell viability activity": -76.9}
{"smiles": "O=C(Nc1ccccc1-c1cn2c(CN3CCNCC3)csc2n1)c1cnc2ccccc2n1", "cell viability activity": -81.8}
{"smiles": "Cc1cc(Nc2cc(N3CCN(C)CC3)nc(Sc3ccc(NC(=O)C4CC4)cc3)n2)n[nH]1", "cell viability activity": -38.2}
{"smiles": "Cn1cc(-c2ccncc2)c(-c2ccc(OCc3ccc4ccccc4n3)cc2)n1", "cell viability activity": -38.8}
{"smiles": "NC1(c2ccc(-c3nc4ccn5c(=O)[nH]nc5c4cc3-c3ccccc3)cc2)CCC1", "cell viability activity": -39.4}
{"smiles": "Cc1ccc(C(=O)Nc2ccc(CN3CCN(C)CC3)c(C(F)(F)F)c2)cc1C#Cc1cnc2cccnn12", "cell viability activity": -78.4}
{"smiles": "CC(=O)c1cc2c(o1)C(=O)c1ccccc1C2=O", "cell viability activity": -96.4}
{"smiles": "Nc1ccc(-c2ccc3ncc4ccc(=O)n(-c5cccc(C(F)(F)F)c5)c4c3c2)cn1", "cell viability activity": -42.1}
{"smiles": "Nc1ncnc2c1c(-c1cnc3[nH]ccc3c1)nn2C1CCCC1", "cell viability activity": -78.7}
{"smiles": "Cc1cc(NC(=O)NCCN2CCC(O)(Cc3ccccc3)CC2)c2ccccc2n1", "cell viability activity": -24.3}
{"smiles": "CCCSc1ccc2[nH]c(NC(=O)OC)nc2c1", "cell viability activity": -76.8}
{"smiles": "COc1ccc(NC(=O)c2ccc(-c3ccc(-c4noc(C)n4)cc3C)cc2)cc1N1CCN(C)CC1", "cell viability activity": -57.8}
{"smiles": "CN(c1ccccc1CNc1nc(Nc2ccc3c(c2)CC(=O)N3)ncc1C(F)(F)F)S(C)(=O)=O", "cell viability activity": -57.8}
{"smiles": "CNC(=O)c1ccccc1Nc1cc(Nc2ccc(N3CCOCC3)cc2OC)ncc1C(F)(F)F", "cell viability activity": -60}
{"smiles": "O=C(O)/C=C/c1ccc(O)c(O)c1", "cell viability activity": -80.2}
{"smiles": "CCCCCCCCCCCCCCCC[N+](C)(C)C", "cell viability activity": -74.2}
{"smiles": "CO[C@@H](C(=O)N1Cc2[nH]nc(NC(=O)c3ccc(N4CCN(C)CC4)cc3)c2C1)c1ccccc1", "cell viability activity": -55.5}
{"smiles": "CN[C@@H](C)C(=O)N[C@H](C(=O)N1CCC[C@H]1C(=O)N[C@H]1c2ccccc2C[C@H]1OCC#CC#CCO[C@@H]1Cc2ccccc2[C@@H]1NC(=O)[C@@H]1CCCN1C(=O)[C@@H](NC(=O)[C@H](C)NC)C1CCCCC1)C1CCCCC1", "cell viability activity": -77.2}
{"smiles": "Clc1ccc(COC(Cn2ccnc2)c2ccc(Cl)cc2Cl)cc1", "note": "(configuration not stated)", "cell viability activity": -14.6}
{"smiles": "Cc1ccc2c(Br)cc(Br)c(OC(=O)c3ccccc3)c2n1", "cell viability activity": -34.5}
{"smiles": "CN1CCc2c(c3ccccc3n2Cc2ccccc2)C1", "cell viability activity": -56.9}
{"smiles": "CNC(=O)c1ccccc1Nc1nc(Nc2ccc3c(c2OC)CCC[C@H](N2CCN(CCO)CC2)C3)ncc1Cl", "cell viability activity": -85.5}
{"smiles": "Nc1nc(Cl)nc2c1ncn2[C@@H]1O[C@H](CO)[C@@H](O)[C@@H]1F", "cell viability activity": -63.4}
{"smiles": "CC(C)OC(=O)OCOP(=O)(CO[C@H](C)Cn1cnc2c(N)ncnc21)OCOC(=O)OC(C)C", "cell viability activity": -48.3}
{"smiles": "CC(C)n1nc(-c2ccc3oc(N)nc3c2)c2c(N)ncnc21", "cell viability activity": -52.5}
{"smiles": "CCc1cnn2c(NCc3ccc[n+]([O-])c3)cc(N3CCCC[C@H]3CCO)nc12", "cell viability activity": -84.3}
{"smiles": "O=C(c1cccc(Cl)c1F)N1CCN(Cc2cccc(Nc3nccs3)n2)CC1", "cell viability activity": -25.6}
{"smiles": "COc1cc2c(cc1-c1c(C)noc1C)ncc1[nH]c(=O)n([C@H](C)c3ccccn3)c12", "cell viability activity": -68.4}
{"smiles": "C#C[C@]1(O)CC[C@H]2[C@@H]3CCC4=C(CCC(=O)C4)[C@H]3CC[C@@]21C", "cell viability activity": -59.4}
{"smiles": "CNC(=O)c1cccc(-c2ccc3c(N4CCOC[C@@H]4C)nc(N4CCOC[C@@H]4C)nc3n2)c1", "cell viability activity": -42.8}
{"smiles": "O=C1[C@H](Cc2ccc(O)cc2)N2C(=O)CCN(C(=O)NCc3ccccc3)[C@H]2CN1Cc1cccc2ccccc12", "cell viability activity": -41.8}
